PubChem BioAssay (Tox21)
Records with an inconclusive call do not appear. Calls of active or inactive are those of the source. Unless noted, calls follow the shape of the dose curve; as a rule, active = well fitted curve in the direction sought with a large enough effect in the repeat runs; inconclusive = weak or mixed curves; inactive = no such curve, though single readings can be large; an effect the other way counts as inactive or inconclusive.

Experiments:
[1] = qHTS assay to identify small molecule antagonists of the androgen receptor (AR) signaling pathway using the MDA cell line in the presence of 0.5 nM R1881 - cell viability counter screen (AID 1259242); also: nearly all actives have a fitted effect of over 45% in size
Outline: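 Concentration-response screen of compounds for toxicity in MDA-kb2 reporter cells: 16 hr at 37C with 0.5 nM R1881, endpoint live-cell protease fluorescence measured in the reporter wells.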

[2] = qHTS assay to identify small molecule phospholipidosis (PLD) inducers (AID 1259344; active = well fitted curve in the direction sought with a large enough effect; an effect the other way counts as inactive or inconclusive; also: potency is read from the fitted curve at half-maximal effect)
Outline: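 Read-out is LipidTOX Red fluorescence (ex 595/em 615) imaged in HepG2 cells after 24 h compound exposure at 37 C, with Hoechst nuclear counterstain (ex 352/em 461) allowing per-cell normalisation.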

[3] = qHTS assay to identify small molecule HDAC inhibitors (AID 1259364);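 also: wild-type HCT-116 cells with endogenous class I/II HDAC activity; top concentration of the series differs between compounds; nearly all actives have a fitted effect of over 45% in size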
Outline: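 Screening used wild-type human colon HCT-116 cells incubated overnight, dosed with compounds for 2 hours, and assayed with a homogeneous luminogenic HDAC I/II reagent for 30 minutes at room temperature.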

[4] = qHTS assay to identify small molecule agonists of the sonic hedgehog signaling (Shh) pathway - cell viability counter screen (AID 1259366); also: nearly all actives have a fitted effect of over 50% in size; also: potency is read from the fitted curve at half-maximal effect
Outline: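 Cytotoxicity counter screen: CellTiter-Fluor reagent added after 23 h compound exposure, then 1 h at 37C and fluorescence read. Cells were 3T3 Gli1-Luc, seeded 2,000 per well and dosed 4 h post-plating.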

[5] = qHTS assay to identify small molecule antagonists of the sonic hedgehog signaling (Shh) pathway - cell viability counter screen (AID 1259367); also: nearly all actives have a fitted effect of over 55% in size; also: potency is read from the fitted curve at half-maximal effect
Outline: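 Fluorescence read-out (CellTiter-Fluor, 1 hr at 37C) taken after 23 hr compound treatment of 3T3 Gli1-Luc cells stimulated with conditioned medium. Cells were seeded at 2,000 per well and pre-incubated 4 hr.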

[6] = qHTS assay to identify small molecule antagonists of the sonic hedgehog signaling (Shh) pathway (AID 1259369; calls by dose curve; also: nearly all actives have a fitted effect of over 45% in size; also: potency is read from the fitted curve at half-maximal effect)
Outline: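 NIH/3T3 stable Gli1-Luc clone, 2,000 cells/well, 4hr settle; cpd + conditioned medium 24hr; Luc reagent 30min RT; luminescence.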

[7] = molecular target: Estrogen receptor beta (Homo sapiens) (UniProt Q92731); test: qHTS assay to identify small molecule agonists of the estrogen receptor beta (ER-beta) signaling pathway (AID 1259377; active = well fitted activation curve with a large enough effect in the signal ratio in the repeat runs, not every such curve was filed as active; the % refers to the signal ratio)
Chain of Estrogen receptor beta (Homo sapiens) (Q92731 whole entry, looked up): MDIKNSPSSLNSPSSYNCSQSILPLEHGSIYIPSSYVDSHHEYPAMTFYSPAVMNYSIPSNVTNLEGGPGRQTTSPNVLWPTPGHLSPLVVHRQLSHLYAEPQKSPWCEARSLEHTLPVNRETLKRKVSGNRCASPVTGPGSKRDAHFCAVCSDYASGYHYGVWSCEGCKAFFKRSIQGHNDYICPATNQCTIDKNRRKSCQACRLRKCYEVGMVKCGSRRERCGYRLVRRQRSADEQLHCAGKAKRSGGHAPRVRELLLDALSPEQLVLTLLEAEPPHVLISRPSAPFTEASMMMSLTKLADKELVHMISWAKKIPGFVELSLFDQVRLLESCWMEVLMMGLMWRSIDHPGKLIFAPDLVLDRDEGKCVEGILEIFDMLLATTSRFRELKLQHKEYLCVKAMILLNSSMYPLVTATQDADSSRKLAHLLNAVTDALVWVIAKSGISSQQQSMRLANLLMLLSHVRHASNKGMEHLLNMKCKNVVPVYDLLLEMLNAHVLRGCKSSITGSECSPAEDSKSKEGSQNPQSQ
Outline: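 Ratiometric beta-lactamase FRET read-out came after 2 h substrate loading at room temperature. It followed 16 h compound treatment at 37C of GripTite HEK293T cells carrying a UAS-bla reporter, plated in 2% charcoal-stripped FBS medium.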

[8] = molecular target: Estrogen receptor beta (Homo sapiens) (UniProt Q92731); test: qHTS assay to identify small molecule antagonists of the estrogen receptor beta (ER-beta) signaling pathway (AID 1259378; active = well fitted inhibition curve with a large enough effect in the signal ratio in the repeat runs, not every such curve was filed as active; the % refers to the signal ratio; also: potency is read from the fitted curve at half-maximal effect)
Outline: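 ER-beta-UAS-bla HEK293T cells in 2% charcoal-stripped FBS medium treated with compound plus 1nM final 17-beta-estradiol for 16 hr at 37C. Beta-lactamase reporter read by FRET substrate fluorescence after 2 hours at room temperature.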

[9] = qHTS assay to identify small molecule agonists of the androgen receptor (AR) signaling pathway in the presence of an antagonist - cell viability counter screen (AID 1259379);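 also: MDA-kb2 human breast cancer cells carrying an MMTV luciferase reporter; series mostly up to about 92 µM; nearly all actives have a fitted effect of over 25% in size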
Outline: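 MDA-kb2 viability measured by CellTiter-Fluor fluorescence in the same wells as the luciferase signal; nilutamide 3.0uM final; 15-point compound titration; 16 hr at 37C.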

[10] = qHTS assay to identify small molecule agonists of the estrogen receptor beta (ER-beta) signaling pathway - cell viability counter screen (AID 1259380); also: nearly all actives have a fitted effect of over 30% in size; also: potency is read from the fitted curve at half-maximal effect
Outline: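 Measured: luminescence from CellTiter-Glo after 30 min at room temperature, added to wells already read for the LiveBLAzer FRET reporter (2 hr substrate); ER-beta-UAS-bla HEK293T cells had 16 hr compound treatment at 37C, 5% CO2.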

[11] = qHTS assay to identify small molecule agonists or antagonists of the thyroid stimulating hormone receptor (TSHR) signaling pathway - wild type cell line counter screen (AID 1259384; calls by dose curve)
Outline: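 Wild-type Hek293 cells, 800/well, 18 h at 37C, then compound with Ro20-1724 for 30 min RT. cAMP by HTRF (cAMP-d2/anti-cAMP cryptate), 1 h RT, fluorescence read. 15 concentrations, triplicates.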

[12] = molecular target: Thyrotropin receptor (Homo sapiens) (UniProt P16473); test: qHTS assay to identify small molecule antagonists of the thyroid stimulating hormone receptor (TSHR) signaling pathway (AID 1259385; calls by dose curve; also: nearly all actives have a fitted effect of over 20% in size)
Chain of Thyrotropin receptor (Homo sapiens) (P16473 whole entry, looked up): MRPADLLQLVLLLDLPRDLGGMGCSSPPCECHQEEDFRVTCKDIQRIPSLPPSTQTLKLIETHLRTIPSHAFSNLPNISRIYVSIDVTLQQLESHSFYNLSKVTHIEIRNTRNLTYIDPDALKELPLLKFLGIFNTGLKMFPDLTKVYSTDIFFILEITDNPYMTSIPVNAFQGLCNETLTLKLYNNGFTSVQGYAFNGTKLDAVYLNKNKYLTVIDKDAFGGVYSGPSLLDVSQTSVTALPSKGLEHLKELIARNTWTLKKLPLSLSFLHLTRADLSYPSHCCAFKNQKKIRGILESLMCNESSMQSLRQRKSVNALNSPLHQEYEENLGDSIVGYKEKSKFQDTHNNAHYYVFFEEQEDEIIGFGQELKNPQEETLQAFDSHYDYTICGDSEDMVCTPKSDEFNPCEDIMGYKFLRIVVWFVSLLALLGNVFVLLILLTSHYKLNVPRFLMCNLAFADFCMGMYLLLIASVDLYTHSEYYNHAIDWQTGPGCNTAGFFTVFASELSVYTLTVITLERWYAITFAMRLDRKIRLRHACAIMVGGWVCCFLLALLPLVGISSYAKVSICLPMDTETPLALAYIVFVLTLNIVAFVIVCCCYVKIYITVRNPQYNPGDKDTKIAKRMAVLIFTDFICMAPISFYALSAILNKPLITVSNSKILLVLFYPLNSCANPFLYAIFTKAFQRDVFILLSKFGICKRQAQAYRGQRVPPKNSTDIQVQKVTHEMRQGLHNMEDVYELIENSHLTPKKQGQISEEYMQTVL
Outline: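 TSHR-HEK293 cells (800/well) plated 18 h, then compounds with Ro20-1724 and TSH at 1.5 ng/mL final, 30 min at room temperature. cAMP quantified by HTRF (cAMP-d2/anti-cAMP-cryptate, 1 h); 15 concentrations in triplicate.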

[13] = qHTS assay to identify small molecule HDAC inhibitors - cell viability counter screen (AID 1259365); also: series mostly up to about 92 µM; nearly all actives have a fitted effect of over 50% in size
Outline: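 CellTiter-Glo luminescence (30 min, room temperature) reported viability after a 2 h compound exposure at 37 C. Cells: wild-type HCT-116, 1,500 per well, seeded the night before.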

[14] = qHTS assay to identify small molecule agonists of the sonic hedgehog signaling (Shh) pathway (AID 1259368; calls by dose curve;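 also: NIH/3T3-derived 3T3Gli1-Luc cells carrying a stable Gli1-driven firefly luciferase reporter; series mostly up to about 92 µM; nearly all actives have a fitted effect of over 15% in size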)
Outline: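 Hedgehog pathway agonism scored by increased firefly luciferase luminescence in 3T3Gli1-Luc cells treated 24 hr at 37 C; detection used a 30 min room-temperature reagent incubation.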

[15] = qHTS assay to identify small molecule antagonists of the estrogen receptor beta (ER-beta) signaling pathway - cell viability counter screen (AID 1259382); also: nearly all actives have a fitted effect of over 55% in size; also: potency is read from the fitted curve at half-maximal effect
Outline: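 Readout: luminescence, CellTiter-Glo, same wells as bla assay. System: ER-beta-UAS-bla GripTite HEK293T, 2% charcoal-stripped FBS. Exposure: compounds plus 1nM 17-beta-estradiol, 16 hr, 37C.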

[16] = molecular target: Estrogen receptor (Homo sapiens) (UniProt P03372); test: qHTS assay to identify small molecule agonists of the estrogen receptor alpha (ER-alpha) signaling pathway in the presence of an antagonist (AID 1259383; calls by dose curve; also: top concentration of the series differs between compounds; nearly all actives have a fitted effect of over 15% in size)
Chain of Estrogen receptor (Homo sapiens) (P03372 whole entry, looked up): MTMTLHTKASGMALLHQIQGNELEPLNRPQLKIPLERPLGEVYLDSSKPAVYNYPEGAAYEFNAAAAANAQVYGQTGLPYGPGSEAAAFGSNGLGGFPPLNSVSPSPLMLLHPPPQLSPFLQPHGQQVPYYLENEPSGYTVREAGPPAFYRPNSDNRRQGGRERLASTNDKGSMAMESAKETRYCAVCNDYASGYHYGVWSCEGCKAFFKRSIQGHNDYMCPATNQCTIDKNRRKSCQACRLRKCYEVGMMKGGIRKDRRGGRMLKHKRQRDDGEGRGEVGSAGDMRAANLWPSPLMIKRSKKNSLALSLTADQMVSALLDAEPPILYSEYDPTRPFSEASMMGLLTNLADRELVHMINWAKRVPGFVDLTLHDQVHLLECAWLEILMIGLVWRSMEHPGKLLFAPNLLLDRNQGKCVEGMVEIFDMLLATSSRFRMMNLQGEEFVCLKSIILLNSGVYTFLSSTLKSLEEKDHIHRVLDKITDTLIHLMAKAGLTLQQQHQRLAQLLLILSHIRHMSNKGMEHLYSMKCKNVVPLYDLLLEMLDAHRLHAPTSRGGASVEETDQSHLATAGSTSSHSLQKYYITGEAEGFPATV
Outline: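 Quantitative HTS confirmation: compounds titrated at 15 concentrations onto estrogen-deprived VM7Luc4E2 cells carrying a four-ERE luciferase construct, with ICI-182,780 present at 10.0nM final. Signal is luminescence after 22hr exposure.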

[17] = molecular target: Estrogen receptor (Homo sapiens) (UniProt P03372); test: qHTS assay to identify small molecule antagonists of the estrogen receptor alpha (ER-alpha) signaling pathway using the BG1 cell line in the presence of 0.1 nM 17-beta-estradiol (AID 1259244); also: nearly all actives have a fitted effect of over 50% in size
Outline: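 Compounds were tested against 0.1 nM (final) 17beta-estradiol in VM7Luc4E2 cells, which express full-length ER-alpha and an ERE-luciferase reporter; luminescence was recorded following 22 h exposure.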

[18] = molecular target: Androgen receptor (Homo sapiens) (UniProt P10275); test: qHTS assay to identify small molecule antagonists of the androgen receptor (AR) signaling pathway using the MDA cell line in the presence of 0.5 nM R1881 (AID 1259243); also: nearly all actives have a fitted effect of over 50% in size
Chain of Androgen receptor (Homo sapiens) (P10275 whole entry, looked up): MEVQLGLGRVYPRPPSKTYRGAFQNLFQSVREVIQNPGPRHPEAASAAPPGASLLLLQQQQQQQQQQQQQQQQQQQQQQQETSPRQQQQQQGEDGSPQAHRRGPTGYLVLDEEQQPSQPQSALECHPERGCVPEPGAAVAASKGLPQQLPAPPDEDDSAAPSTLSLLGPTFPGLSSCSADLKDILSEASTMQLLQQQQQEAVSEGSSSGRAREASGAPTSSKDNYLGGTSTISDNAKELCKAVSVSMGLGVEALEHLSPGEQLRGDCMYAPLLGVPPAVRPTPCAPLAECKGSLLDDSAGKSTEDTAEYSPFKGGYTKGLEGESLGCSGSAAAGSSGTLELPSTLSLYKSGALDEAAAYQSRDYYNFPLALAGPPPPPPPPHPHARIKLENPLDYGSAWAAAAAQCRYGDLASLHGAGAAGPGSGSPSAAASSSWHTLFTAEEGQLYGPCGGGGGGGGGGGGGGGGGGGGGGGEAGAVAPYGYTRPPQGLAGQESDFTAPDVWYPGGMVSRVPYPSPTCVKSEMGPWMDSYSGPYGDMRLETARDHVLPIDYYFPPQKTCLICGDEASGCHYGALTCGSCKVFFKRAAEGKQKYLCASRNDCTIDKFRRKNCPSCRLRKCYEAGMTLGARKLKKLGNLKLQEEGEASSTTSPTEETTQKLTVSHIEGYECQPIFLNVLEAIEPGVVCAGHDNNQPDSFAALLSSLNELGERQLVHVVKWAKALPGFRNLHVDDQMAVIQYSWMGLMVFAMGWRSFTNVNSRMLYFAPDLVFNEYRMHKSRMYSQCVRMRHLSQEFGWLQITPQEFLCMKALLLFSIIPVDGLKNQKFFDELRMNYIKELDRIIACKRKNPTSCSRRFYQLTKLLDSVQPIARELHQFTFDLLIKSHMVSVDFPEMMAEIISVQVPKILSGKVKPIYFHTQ
Outline: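 With R1881 held at 0.5 nM (final), compound effects on MMTV-luciferase expression in MDA-kb2 cells were scored by luminescence after a 16 hr, 37C incubation.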

[19] = molecular target: Androgen receptor (Homo sapiens) (UniProt P10275); test: qHTS assay to identify small molecule agonists of the androgen receptor (AR) signaling pathway in the presence of an antagonist (AID 1259381; calls by dose curve; also: nearly all actives have a fitted effect of over 15% in size)
Outline: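 Luminescent ONE-Glo read, 30min at room temperature, follows 16hr compound exposure (15 concentrations) of MDA-kb2 cells at 37C, 0% CO2, with nilutamide added at 3.0uM final.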
% is scaled to controls: 0 for no effect and ±100 for the full control effect.

CC(=O)OCC1=C(C(=O)O)N2C(=O)[C@@H](NC(=O)CSc3ccncc3)[C@H]2SC1
inactive: Potency [1] | Potency [2] | Potency [3] | Potency [4] | Potency [5] | Potency [6] | Potency [7] | Potency [8] | Potency [9] | Potency [10] | Potency [11] | Potency [12]

CC1C(C)(C)C2=C(C(=O)CCC2)C1(C)C (stereo not given)
inactive: Potency [1] | Potency [3] | Potency [13] | Potency [5] | Potency [14] | Potency [9] | Potency [10] | Potency [15] | Potency [16] | Potency [11] | Potency [12]

NC(=O)CCCCC(N)=O
inactive: Potency [1] | Potency [17] | Potency [3] | Potency [5] | Potency [14] | Potency [6] | Potency [7] | Potency [8] | Potency [9] | Potency [10] | Potency [16] | Potency [11] | Potency [12]

CCCc1nc2c(C)cc(-c3nc4ccccc4n3C)cc2n1Cc1ccc(-c2ccccc2C(=O)O)cc1
inactive: Potency [17] | Potency [2] | Potency [3] | Potency [13] | Potency [14] | Potency [6] | Potency [7] | Potency [15] | Potency [11] | Potency [12]

CC(CO)(CO)C(=O)O
inactive: Potency [17] | Potency [3] | Potency [13] | Potency [4] | Potency [5] | Potency [14] | Potency [6] | Potency [7] | Potency [9] | Potency [10] | Potency [15] | Potency [16]

Cc1ccc2c(c1[N+](=O)[O-])C(=O)c1ccccc1C2=O
inactive: Potency [17] | Potency [3] | Potency [13] | Potency [4] | Potency [5] | Potency [14] | Potency [6] | Potency [9] | Potency [10] | Potency [15] | Potency [11] | Potency [12]

O=C(CCS)OCC(COC(=O)CCS)(COC(=O)CCS)COC(=O)CCS
inactive: Potency [1] | Potency [3] | Potency [13] | Potency [4] | Potency [14] | Potency [6] | Potency [7] | Potency [8] | Potency [15] | Potency [11] | Potency [12]

COc1cc(NS(=O)(=O)c2ccc(N)cc2)nc(C)n1
inactive: Potency [1] | PLD induction [2] -3.88% [at 7.66 µM] | Potency [3] | Potency [13] | Potency [4] | Potency [14] | Potency [6] | Potency [9] | Potency [10] | Potency [15] | Potency [16] | Potency [11] | Potency [12]

COc1cc(NC(C)CCCN)c2ncccc2c1 (stereo not given)
inactive: Potency [1] | Potency [17] | Potency [2] | Potency [3] | Potency [4] | Potency [14] | Potency [6] | Potency [7] | Potency [8] | Potency [10] | Potency [15] | Potency [16] | Potency [11] | Potency [12]

CC(=O)C(=O)CC(C)C
inactive: Potency [1] | Potency [3] | Potency [13] | Potency [4] | Potency [5] | Potency [6] | Potency [9] | Potency [10] | Potency [16] | Potency [11] | Potency [12]

CC(=O)NCCO
inactive: Potency [1] | Potency [3] | Potency [13] | Potency [4] | Potency [14] | Potency [6] | Potency [7] | Potency [8] | Potency [9] | Potency [10] | Potency [15] | Potency [11] | Potency [12]

O[C@@H](CNC[C@H](O)[C@H]1CCc2cc(F)ccc2O1)[C@@H]1CCc2cc(F)ccc2O1
inactive: Potency [3] | Potency [13] | Potency [14] | Potency [7] | Potency [16] | Potency [11] | Potency [12]
active: Potency [2] 3.55 µM | Potency [4] 29.8 µM | Potency [5] 29.8 µM | Potency [6] 13.3 µM | Potency [8] 8.41 µM | Potency [10] 11.9 µM

O=C1c2ccccc2C(=O)c2c(O)ccc(O)c21
inactive: Potency [1] | Potency [3] | Potency [13] | Potency [4] | Potency [5] | Potency [14] | Potency [10] | Potency [15]

CCN(CC)CCOC(=O)C(c1ccccc1)c1ccccc1
inactive: Potency [1] | Potency [2] | Potency [3] | Potency [13] | Potency [4] | Potency [5] | Potency [14] | Potency [6] | Potency [7] | Potency [8] | Potency [9] | Potency [15] | Potency [11] | Potency [12]

O=S(=O)(Cl)c1c(Cl)cccc1Cl
inactive: Potency [18] | Potency [17] | Potency [3] | Potency [13] | Potency [5] | Potency [14] | Potency [7] | Potency [8] | Potency [9] | Potency [10] | Potency [19] | Potency [15] | Potency [16] | Potency [11] | Potency [12]

CN1CCCN(C(c2ccccc2)c2ccc(Cl)cc2)CC1 (stereo not given)
inactive: Potency [3] | Potency [13] | Potency [14] | Potency [19] | Potency [16] | Potency [11] | Potency [12]
active: Potency [6] 5.96 µM | Potency [10] 13.3 µM | Potency [15] 13.3 µM

CC(=O)N[C@@H](Cc1ccc(O)cc1)C(=O)O
inactive: Potency [1] | Potency [2] | Potency [3] | Potency [13] | Potency [4] | Potency [5] | Potency [14] | Potency [6] | Potency [7] | Potency [10] | Potency [15] | Potency [11] | Potency [12]

[Cl][Nd]([Cl])[Cl]
inactive: Potency [17] | Potency [3] | Potency [13] | Potency [14] | Potency [6] | Potency [7] | Potency [8] | Potency [9] | Potency [10] | Potency [15] | Potency [11] | Potency [12]

CC(=O)OCCC(C)CC(C)(C)C (stereo not given)
inactive: Potency [1] | Potency [17] | Potency [3] | Potency [13] | Potency [4] | Potency [5] | Potency [14] | Potency [6] | Potency [9] | Potency [10] | Potency [15] | Potency [11] | Potency [12]
